# Screening results: PubChem, National Center for Advancing Translational Sciences (NCATS)
# This is a sample that favours compounds with a hit; in the whole collection about 12% have one here.
# L3MBTL1 inh-1: qHTS Assay for the Inhibitors of L3MBTL1; Lethal(3)malignant brain tumor-like protein 1 (Homo sapiens), Q9Y468; AlphaScreen L3MBTL1–H3K9me1 peptide binding; Potency, µM (top dose mostly 57.1 µM), for inactives: at the highest dose activity, negative = inhibition, usual class: inhibitors; actives 0.66% (n = 230,000); AID 485360, 2010; further: on the % scale 0 is the no-effect control and ±100 the full control effect; nearly all actives have a fitted effect of over 60% in size
#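 Read-out is AlphaScreen signal from streptavidin donor and nickel chelate acceptor beads (10 ug/mL final each) bridging L3MBTL1 (50 nM) and biotinylated K9-monomethylated H3(1-15) peptide (75 nM), after 30 min compound exposure at room temperature.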
# HP1b chromo inh: HTS for Inhibitors of HP1-beta Chromodomain Interactions with Methylated Histone Tails. AID 540317, 2011. actives 0.56% (n = 390,000). Chromobox protein homolog 1 (Homo sapiens), P83916. Potency, µM (doses to about 114 µM), for inactives: at the highest dose activity change, negative = inhibition, usual class: inhibitors. AlphaScreen HP1-beta / biotin-H3K9me3 peptide binding; further: nearly all actives have a fitted effect of over 70% in size
#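 HP1-beta protein (50 nM final) preincubated 30 min at room temperature with biotinylated H3(1-18)K9me3 peptide (50 nM) in PBS pH 7.4, 0.01% Tween-20, then compound added for 30 min. AlphaScreen streptavidin donor/nickel chelate acceptor beads (10 ug/mL final), 30 min dark, luminescence read.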
# G9a block: qHTS Assay for Inhibitors of Histone Lysine Methyltransferase G9a; G9a H3K9 monomethylation, AlphaScreen, 2 h; Potency, µM (series often up to 102 µM), for the others: top-dose activity, negative = inhibition, hits mostly inhibitors; Histone-lysine N-methyltransferase EHMT2 (Homo sapiens), Q96KQ7; actives 8.8% (n = 350,000); further: on the % scale 0 is the no-effect control and ±100 the full control effect; nearly all actives have a fitted effect of over 75% in size
#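 Using a bead-based AlphaScreen, monomethylated H3K9 product from 2 h room-temperature reactions (G9a 20 nM, peptide 500 nM, SAM 20 uM) was detected with 0.5 ug/mL rabbit anti-H3K9me1 antibody.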
# BAZ2B block: qHTS Assay for Inhibitors of BAZ2B | AlphaScreen BAZ2B-H3K14Ac peptide displacement | Bromodomain adjacent to zinc finger domain protein 2B (Homo sapiens), Q9UIF8 | actives 4.4% (n = 360,000) | Potency, µM (titrated, usually from 114 µM), without a hit: at the highest dose activity change, negative = inhibition, most hits filed as inhibitors; further: on the % scale 0 is the no-effect control and ±100 the full control effect; nearly all actives have a fitted effect of over 60% in size
#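 Inhibition is scored as reduced AlphaScreen emission. The BAZ2B/b-H3(5-23)K14Ac complex (50 nM each) in PBS pH 7.4, 0.01% Tween-20 meets compound (up to 110 uM) for 30 min at RT before bead addition.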
# Sfp inh: qHTS Assay for Inhibitors of Bacillus subtilis Sfp phosphopantetheinyl transferase (PPTase); AID 1490, 2009; 4'-phosphopantetheinyl transferase ffp (Bacillus subtilis), Q9F4F7; actives 3.5% (n = 310,000); Potency, µM, for the others: largest response in the series, negative = inhibition, actives largely listed as inhibitors; Biochemical Sfp PPTase activity, qHTS;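 further: the enzyme is Sfp with the accession as filed and its product quenches rhodamine fluorescence; 0% = enzyme reaction without inhibitor and -100% = no enzyme wells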
#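 Fluorescence-quenching assay with 15 nM Sfp, 5 uM rhodamine-CoA and 12.5 uM BHQ-2-labelled ybbR peptide in pH 7.6 Hepes/MgCl2 buffer. Enzyme was pre-incubated with compound for 15 min at room temperature. Rate was taken from the 30-min fluorescence change (525/598 nm).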
# JMJD2A Tudor: qHTS Assay for Inhibitors of JMJD2A-Tudor Domain. Lysine-specific demethylase 4A (Homo sapiens), O75164. AlphaScreen JMJD2A-Tudor / H3K4me3 peptide binding. Potency, µM (highest dose often 114 µM), for the others: at the top dose activity change, negative = inhibition, hits mostly inhibitors. actives 4.4% (n = 390,000); further: on the % scale 0 is the no-effect control and ±100 the full control effect; nearly all actives have a fitted effect of over 50% in size
# L3MBTL1 inh-2: qHTS Assay for the Inhibitors of L3MBTL1: Hit Validation. actives 91% (n = 500). AID 540279, 2011. shares compounds with L3MBTL1 inh-1. Potency, µM, hits mostly inhibitors. L3MBTL1 methyl-lysine binding inhibition, biochemical qHTS; further: nearly all actives have a fitted effect of over 70% in size
# L3MBTL1 ctr: qHTS Assay for the Inhibitors of L3MBTL1: Hit Validationin AlphaScreen Counterscreen; shares compounds with L3MBTL1 inh-1; AID 602224, 2012; AlphaScreen counterscreen, signal inhibition; Potency, µM (top dose mostly 57.1 µM), inactives show at the highest dose activity change, negative = inhibition, hits mostly inhibitors; 500 tested, under 10 active; further: 0% is about no effect
# The depositor's hits bear a star; ? = inconclusive; / = no result given; ! = repeats disagree; [ ] = another dose, or the depositor's remark. The call rests on the fitted dose curve; in most records, active means well fitted curve in the direction sought with a large enough effect; inconclusive means small, poorly fitted or top-dose-only effect, or another doubt; inactive means no such curve, though single readings can be large; an effect the other way counts as inactive or inconclusive. Potency means the concentration at half of the fitted maximal effect.
SMILES,L3MBTL1 inh-1,HP1b chromo inh,G9a block,BAZ2B block,Sfp inh,JMJD2A Tudor,L3MBTL1 inh-2,L3MBTL1 ctr
CSc1ccc(C(=O)NCC(c2ccco2)N(C)C)cc1[N+](=O)[O-] (stereo not given),/,-27%,7%,-6%,7%,-28%,/,/
COc1ccc(N2CCN(C(=O)CSc3nnc(-c4cc5ccccc5cc4O)n3C)CC2)cc1,-1%,-3%,17%,6%,12%,?,/,/
Nc1ccc(Nc2ccccc2)c(S(=O)(=O)O)c1,16µM*,-2%[57 µM],45µM*,56µM*,4%,?,2.7*,?
O=C(Oc1c(CN2CCOCC2)cc(Cl)c2cccnc12)c1ccccc1F,14µM*,2%,-46%,3.5µM*,13%,25µM*,27*,2%
CC(/C=C\c1cccnc1)=C/C(=O)O,28µM*,-5%,-27%[59 µM],50µM*!,-10%,56µM*!,27*,0%
N=C1/C(=C\c2ccc(-c3cccc(Cl)c3)o2)C(=O)N=C2SC=C(c3ccccc3)N12,35µM*,?,45µM*,?,6.3µM*,?,27*,?
O=C(O)c1ccc2c3n(nc2c1)-c1ccc(Cl)cc1CO3,5µM*,27%,50µM*,?,4%,-15%,21*,-4%
COCCCN1C(=O)c2[nH]nc(-c3ccccc3O)c2C1c1ccc(OC)cc1 (stereo not given),/,3%,13%[59 µM],-11%,/,-28%,/,/
O=C(Nc1ccc2nc(-c3ccco3)c(-c3ccco3)nc2c1)NC1CC1,4µM*,35µM*,?,11µM*,5µM*,20µM*,2.4*,-18%
CCc1ccc(OCC(=O)N(Cc2ccc(Cl)cc2)C2CCS(=O)(=O)C2)cc1 (stereo not given),/,6%,1%[59 µM],-8%,/,-2%,/,/
CC(C)[C@H](NC(=O)c1ccccc1Cl)C(=O)Nc1nc(-c2ccccn2)cs1,35µM*,18%,-4%,32µM*,?,45µM*,24*,18%
CCCCN(C(=O)c1cccc(-n2cccc2)c1)c1c(N)n(Cc2ccccc2)c(=O)[nH]c1=O,20µM*,/,11%[0.501 µM],45µM*,/,/,4.2*,-29%
Cc1ccc(C)n1-c1sc2c(c1C#N)CCCC2,-9%,-2%,-6%[59 µM],5%,-4%,-13%,/,/
CC(C)c1nnc(NC(=O)COc2ccc3c(c2)OCO3)s1,/,-24%,-19%,-16%,-4%,-18%,/,/
COc1ccccc1-c1nn2c(=O)cc(CN3CCN(S(=O)(=O)c4ccc(C)cc4)CC3)nc2s1,/,19%[57 µM],1%[59 µM],2%,/,-10%,/,/
COc1ccc(N(Cc2cccs2)C(=O)c2ccc(OCC(C)C)cc2)cc1,/,70%,25%[59 µM],12%,/,32%,/,/
O=C(O)c1ccccc1/C=N/Nc1ccc(S(=O)(=O)N2CCCC2)cc1[N+](=O)[O-],-21%,-2%,?,?,-1%,-35%,/,/
Cc1oc(-c2ccc(F)cc2)cc1-c1nn2c(-c3ccoc3C)nnc2s1,18µM*,?,?,35µM*,40µM*,89µM*,6*,6%
Cc1ccc(NS(=O)(=O)c2cc3c(cc2C)NC(=O)CO3)cc1C,/,/,/,/,/,-15%,/,/
O=C(/C=C/c1ccco1)N(c1ccccn1)c1ccccn1,4µM*,32µM*,13µM*,22µM*,40µM*,22µM*,2.7*,-2%
CCN(CC(=O)Nc1c(F)cccc1F)C(=O)/C=C/c1ccc2ccccc2n1,3.2µM*,-89%,7.1µM*,8.9µM*,/,3.5µM*,1.7*,8%
CC1CCN(Cc2c(O)ccc3c2O/C(=C\c2ccco2)C3=O)CC1,10µM*,15%,5.6µM*,50µM*,?,-27%,27*,-2%
S=C1SCN(Cc2ccccn2)CN1Cc1ccco1,28µM*,-31%,2.2µM*,18µM*,10µM*,6.3µM*,27*,4%
COc1ccc(NC(=O)COc2ccc(/C=C/c3cccc[n+]3C)cc2OC)cc1,/,10%,9%,-15%,10%,-9%,/,/
Cc1n[nH]c(=S)n1/N=C/c1ccc(OCc2ccc(Cl)cc2)cc1,5%,32%,?,3%,-24%,-21%,/,/
SMILES,L3MBTL1 inh-1,HP1b chromo inh,G9a block,BAZ2B block,Sfp inh,JMJD2A Tudor,L3MBTL1 inh-2,L3MBTL1 ctr
Cc1ccc(N=C2NC(=O)/C(=C\c3ccco3)S2)cc1,20µM*,-21%,?,40µM*,-20%,?,27*,-7%
Cc1cc(NC(=O)Cc2cccs2)no1,28µM*,?,?,45µM*,-19%,18µM*,3.4*,-20%
CCN(CC)C(=S)NC(=O)Cc1ccccc1,-9%,47%,14%,-17%,2%,0%,/,/
O=C(NC(=S)Nc1ccc(CN2CCOCC2)cc1)c1ccc(-c2cccc(Cl)c2)o1,-7%,-7%,?,?,-2%,?,/,/
CC(=O)c1c(COC(=O)c2ccncc2)nc2ccccc2[n+]1[O-],35µM*,10%,1µM*,40µM*,11%,-2%,?,-1%
C=CCn1c(SCC(=O)c2ccc(O)c(O)c2)nnc1-c1cccnc1,6.3µM*,25µM*,/,35µM*,?,-23%[11.4 µM],3*,?
COc1cc2[nH]c(=O)n(Cc3ccc(C(=O)N4CCN(c5cc(Cl)ccc5C)CC4)cc3)c(=O)c2cc1OC,/,-11%,-37%[59 µM],?,/,-30%,/,/
O=C1NC(=Nc2ccc(Cl)cc2)/C(=C/c2ccco2)S1,25µM*,-1%,3.2µM*,50µM*,50µM*,11µM*,8.4*,5%
Cc1ccc(OC(=O)Nc2ccccc2)cc1,-5%,36%,-5%,0%,16%,3%,/,/
CCC(Oc1ccccc1)C(=O)NC1CCCCCC1 (stereo not given),/,61%,4%,7%,9%,-5%,/,/
COc1ccccc1N1CCN(C(=O)CCC(=O)N2CCN(c3ccc(F)cc3)CC2)CC1,33%,38%,/,53%,14%,-10%,/,/
